Laboratory results taken from PubChem BioAssay.
Activity calls are given as the source filed them. Unless noted, the rule behind the calls is not given here.

How the values were obtained:
[1] = tested on: Wnt5a (protein binding on small-molecule microarray); assay: small molecules binding Wnt5a protein – biophysical, small-molecule microarray, 635/667 nm fluorescence, primary screen (AID 1142); conditions: 635 nm fluorescence, higher = more signal;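 note: fluorescence read at 667 nm with signal to noise per printed feature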
[2] = ATP-based viability of Huh7 replicon cells – cell-based, CellTiter-Glo luminescence, basal, 48 h, cytotoxicity control for HCV replication inhibitor project, primary screen (AID 1143); conditions: higher = more signal, called active from +8 up or from −8 down;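 note: Huh7 hepatoma cells carrying a hepatitis C replication reporter with no stimulus; test concentration not given here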
[3] = Pseudomonas biofilm growth suppression – PAO1 strain, BacTiter-Glo luminescence, LB-PBS, primary screen (AID 1144); conditions: P. aeruginosa PAO1 biofilm, 12 h, higher = more signal
[4] = basal CRE-LacZ reporter activity in PC12 – cell-based, unstimulated, primary screen (AID 1145); conditions: no forskolin, luminescence, 4.5 h, higher = more signal, called active from +8 up or from −8 down
[5] = forskolin-driven CRE-LacZ activity in PC12 – cell-based, CRE-LacZ reporter, forskolin-stimulated, primary screen (AID 1146); conditions: luminescence, 4.5 h, higher = more signal, called active from +8 up or from −8 down;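 note: PC12 cells with 6xCRE LacZ reporter stimulated by forskolin 10 µM; beta-galactosidase reporter signal reflecting CREB driven transcription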
[6] = target: Streptavidin (Streptomyces avidinii) (UniProt P22629); assay: compounds binding control protein streptavidin – biophysical, small-molecule microarray, 635/667 nm fluorescence, artefact control for SMM compound annotation, primary screen (AID 1147); conditions: higher = more signal;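 note: signal reflects streptavidin binding to arrayed compounds as a control protein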
Sequence of Streptavidin (Streptomyces avidinii) (P22629 whole entry, looked up): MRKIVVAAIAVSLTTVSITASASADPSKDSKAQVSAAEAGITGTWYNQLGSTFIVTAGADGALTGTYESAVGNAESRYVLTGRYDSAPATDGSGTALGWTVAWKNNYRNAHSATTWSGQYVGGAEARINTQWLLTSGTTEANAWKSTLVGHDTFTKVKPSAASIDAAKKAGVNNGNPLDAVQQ

[7] = probe aInhba binding on compound microarray – biochemical, small-molecule microarray, 635/667 nm fluorescence, primary screen (AID 1148); conditions: higher = more signal;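 note: score merges 667nm spot fluorescence with signal-to-noise for antibody binding to printed compounds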
[8] = target: Torsin-1A (Homo sapiens) (UniProt O14656); assay: TOR1A wild-type binding on microarray – cell lysate, small-molecule microarray, lysate, 635/667 nm, primary screen (AID 1149); conditions: COS7 hTOR1A-WT lysate, 635 nm fluorescence, higher = more signal
Sequence of Torsin-1A (Homo sapiens) (O14656 whole entry, looked up): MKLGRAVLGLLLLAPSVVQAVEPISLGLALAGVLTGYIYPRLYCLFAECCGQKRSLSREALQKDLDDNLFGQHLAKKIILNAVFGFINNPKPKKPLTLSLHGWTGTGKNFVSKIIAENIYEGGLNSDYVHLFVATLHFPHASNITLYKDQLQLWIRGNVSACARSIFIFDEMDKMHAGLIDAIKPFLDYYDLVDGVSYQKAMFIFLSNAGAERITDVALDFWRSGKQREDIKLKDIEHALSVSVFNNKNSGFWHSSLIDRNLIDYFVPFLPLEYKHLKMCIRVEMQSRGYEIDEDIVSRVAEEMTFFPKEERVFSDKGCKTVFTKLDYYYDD

[9] = target: Torsin-1A (Homo sapiens) (UniProt O14656); assay: torsin A mutant lysate binding on microarrays – cell lysate, small-molecule microarray, COS7 lysate, 635/667 nm fluorescence, primary screen (AID 1150); conditions: COS7 hTOR1A mutant lysate, 635 nm fluorescence, higher = more signal;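 note: score pools 667 nm emission and signal to noise measuring lysate protein binding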
[10] = tested on: Sonic hedgehog protein (Shh); assay: Sonic hedgehog microarray binding compounds – biochemical, small-molecule microarray, 635/667 nm fluorescence, primary screen (AID 1151); conditions: 635 nm fluorescence, higher = more signal;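 note: Shh protein binding to compounds spotted on small-molecule microarray slides; score combines spot fluorescence intensity with signal-to-noise across triplicate slides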

Structure (SMILES) | composite z-score [1] | z-score [2] | z-score [3] | z-score [4] | z-score [5] | composite z-score [6] | composite z-score [7] | composite z-score [8] | composite z-score [9] | composite z-score [10]
CCOC(=O)C1=CC[C@@H](c2ccc(-c3ccc(OCc4ccccc4)cc3)c(OC)c2)N(S(=O)(=O)c2ccc(C)cc2)[C@H]1c1ccccc1 | 0.0858 | -2.32 (inactive) | -1.05 (inactive) | -0.489 (inactive) | 0.1 (inactive) | 1.67 | 0.119 | 0.277 | 0.518 | 1.15
COCCOC(=O)N1C(=O)[C@@]2(c3cc(C#CCCO)ccc31)[C@H](c1ccc(O)cc1)N1[C@H](c3ccccc3)[C@H](c3ccccc3)OC(=O)[C@H]1[C@@H]2C(=O)Nc1nc2ccccc2s1 | 0.607 | -2.49 (inactive) | -1.24 (inactive) | -1.7 (inactive) | -0.0062 (inactive) | 0.996 | -0.0062 | -0.0624 | 0.236 | 2.03
NC(=O)NCC#Cc1ccc2c(c1)[C@]1(C(=O)N2)[C@H](C(N)=O)[C@H]2C(=O)O[C@H](c3ccccc3)[C@H](c3ccccc3)N2[C@@H]1c1ccccc1OCCO | 0.0902 | 0.463 (inactive) | -0.258 (inactive) | 0.918 (inactive) | -0.447 (inactive) | 0.28 | 0.0091 | 0.247 | 0.396 | 1.18
C=CC[C@]1(C(=O)O)N=C(c2ccc(OCCCO)cc2)O[C@H]1c1ccccc1N=[N+]=[N-] | 0.477 | -0.426 (inactive) | 1.09 (inactive) | 0.629 (inactive) | -1.32 (inactive) | 1.27 | -0.026 | 0.0545 | 0.125 | -0.373
CCc1cccc(NC(=O)O[C@H]2[C@H](OC(=O)Nc3ccccc3)[C@@H](OC(=O)Nc3ccccc3)[C@@H](OC)O[C@@H]2CO)c1 | 0.73 | -5.6 (inactive) | -0.944 (inactive) | 0.344 (inactive) | -1.9 (inactive) | 0.39 | 0.0785 | 2.73 | 0.896 | 1.72
COc1ccc(C(O)C2C=CC3C(=O)N(C)C(=O)C3N2N2CCCCC2)cc1OCc1ccccc1 (centres undefined) | 0.0847 | 0.135 (inactive) | -0.314 (inactive) | 0.433 (inactive) | -0.342 (inactive) | 0.701 | -0.0332 | 0.0884 | 0.836 | -0.282
COc1ccc([Si](C)(C)[C@H]2[C@H](CC(=O)N(CCO)Cc3ccccc3)O[C@@]3(C(=O)N(C)c4ccccc43)[C@@H]2C)cc1 | 0.321 | -5.59 (inactive) | -0.306 (inactive) | 4.69 (inactive) | 0.0125 (inactive) | 0.153 | -0.0986 | 0.0317 | 0.83 | 1.65
COCCOC(=O)N1C(=O)[C@@]2(c3cc(C#CCNC(N)=O)ccc31)[C@H](C(=O)N1CCCCCCC1)[C@H]1C(=O)O[C@H](c3ccccc3)[C@H](c3ccccc3)N1[C@@H]2c1ccccc1OCCO | 0.472 | -0.798 (inactive) | -0.416 (inactive) | -0.602 (inactive) | -1.01 (inactive) | 0.875 | 0.218 | 0.207 | 0.645 | 1.09
COc1ccc([C@H]2C[C@H]3C(Br)=C[C@]2(OC)C(=O)[C@]32CO2)cc1 | -0.225 | 0.147 (inactive) | -0.64 (inactive) | 0.586 (inactive) | 2.58 (inactive) | -0.0817 | -0.128 | 0.806 | -0.278 | -0.038
CCOC(=O)C1=CCC(c2cccc3ccccc23)N(S(=O)(=O)c2ccc(C)cc2)C1 (centres undefined) | 0.204 | -3.85 (inactive) | 0.00942 (inactive) | -0.826 (inactive) | -0.0663 (inactive) | 1.12 | 0.201 | 0.334 | 0.216 | -0.717
Cc1ccc(S[C@]2(C(=O)NCCCN(C)C)CC(=O)N(Cc3ccccc3)[C@@H]2c2ccc(CO)cc2I)cc1 | -0.278 | -2.97 (inactive) | 0.831 (inactive) | 0.531 (inactive) | 2.84 (inactive) | -0.0112 | -0.0645 | -1.84 | -1.08 | -0.824
C=C(COC)C(=O)CC[C@H](OC(=O)c1ccccc1-c1ccccc1C(=O)O)c1cccc(OCCO)c1 | 2.01 | -8.1 (active) | -0.805 (inactive) | 0.102 (inactive) | 0.683 (inactive) | -1.8 | -0.0332 | 2.33 | 2.6 | 2.34
CCC1=C2CN(Cc3ccccc3Br)[C@@H]([C@@H](O)Cc3ccccc3)C2C=CCC1 (some centres undefined) | 0.0361 | -5.22 (inactive) | -0.709 (inactive) | 2.12 (inactive) | 4.84 (inactive) | 0.721 | -0.105 | 0.476 | 0.212 | 0.675
C=C(CCCC)/C(=C/C[C@@H](OC(=O)c1ccncc1)c1ccc(CO)o1)c1cnc2ccccc2c1 | 0.209 | -1.47 (inactive) | -1.26 (inactive) | 2.38 (inactive) | 0.176 (inactive) | 1.39 | 0.461 | 1.42 | 1.07 | 2.18
O=C1O[C@H](c2ccccc2)[C@H](c2ccccc2)N2[C@H]1[C@@H](C(=O)NC[C@H](O)c1ccccc1)[C@]1(C(=O)Nc3ccc(C#CC4=CCCCC4)cc31)[C@H]2c1ccc(OCCO)cc1 | 0.271 | -4.66 (inactive) | -0.625 (inactive) | 0.0653 (inactive) | -0.337 (inactive) | 0.635 | -0.0695 | 0.257 | 0.705 | 1.11
CC1=C([C@H](O)CCc2ccccc2)[C@H](CO)[C@@H]2C(=O)N(Cc3ccccc3)C(=O)[C@@H]2C1 | 0.079 | -0.932 (inactive) | -1.43 (inactive) | 0.851 (inactive) | -0.425 (inactive) | 0.925 | -0.0451 | -0.0669 | 0.279 | 0.256
O=C1C2C=CC(C(O)C#Cc3ccccc3)N(Nc3ccccc3)C2C(=O)N1c1ccccc1 (centres undefined) | 0.0509 | 0.842 (inactive) | -0.2 (inactive) | 0.24 (inactive) | 0.0728 (inactive) | 0.464 | 0.0659 | 0.795 | -0.0627 | -0.0028
C=CC[C@@]1(C(=O)NCC(O)CO)N=C(c2ccc(OCCCO)cc2)O[C@@H]1c1ccccc1CN=[N+]=[N-] (some centres undefined) | -0.233 | -1.74 (inactive) | -0.427 (inactive) | -0.459 (inactive) | -0.783 (inactive) | 0.0285 | 0.0705 | 1.09 | 2.13 | -0.364
CN1C(=O)C2C=CC(C(O)c3ccc(N(C)C)cc3)N(Nc3ccc([N+](=O)[O-])cc3[N+](=O)[O-])C2C1=O (centres undefined) | 0.0988 | 0.891 (inactive) | -0.202 (inactive) | 1.03 (inactive) | 0.0229 (inactive) | 1.51 | 0.529 | 0.977 | 1.56 | 0.262
O=C1O[C@H](c2ccccc2)[C@H](c2ccccc2)N2[C@H]1[C@@H](C(=O)Nc1nc3ccccc3s1)[C@]1(C(=O)Nc3ccc(C#CC4=CCCCC4)cc31)[C@H]2c1ccccc1OCCO | 0.266 | -4.26 (inactive) | 0.331 (inactive) | 0.619 (inactive) | -0.0292 (inactive) | 0.841 | 0.0649 | 0.552 | 0.0083 | 1.63
C[C@@H]1NC(=O)[C@H](Cc2ccccc2)NC(=O)[C@@]23C(=O)N[C@@H](Cc4ccccc4)C2[C@H](C)[C@@]2(C)O[C@H]2C3/C=C/C/C=C\CNC1=O (some centres undefined) | -0.401 | 0.0081 (inactive) | 0.683 (inactive) | 0.125 (inactive) | 0.349 (inactive) | -0.528 | -0.128 | -0.0926 | -0.0686 | 0.596
C=C(C)[C@@H]1CC=C(C(O)C2C=CC3C(=O)NC(=O)C3N2Nc2ccccn2)CC1 (some centres undefined) | 0.742 | 0.715 (inactive) | -0.555 (inactive) | -0.14 (inactive) | 0.621 (inactive) | 0.717 | 0.093 | 1.1 | 0.705 | 2.28
C=CCC(OC(C)=O)[C@@H]1[C@@H](N(Cc2ccc(-c3cccc(C(F)(F)F)c3)o2)C(=O)Cc2ccc(F)cc2)c2cc(OCCCO)ccc2N1C(=O)c1ccc(-c2ccccc2)cc1 (some centres undefined) | -0.206 | -0.072 (inactive) | -0.581 (inactive) | 0.6 (inactive) | 0.875 (inactive) | 0.0628 | -0.157 | -0.53 | -0.253 | 0.475
COc1ccc([Si](C)(C)[C@@H]2[C@@H](CCO)O[C@]3(C(=O)N(Cc4ccc(NC(=O)[C@H](C)O)cc4)c4ccccc43)[C@H]2C)cc1 | 0.186 | -8.04 (active) | -0.261 (inactive) | 18.4 (active) | -1.12 (inactive) | 0.458 | -0.0471 | 0.504 | 0.392 | 0.599
O=C1OCC=C[C@H]2OC34C=CCN(Cc5ccccc5)C(=O)[C@H]3N(CCO)C(=O)[C@@H]4[C@@H]12 (some centres undefined) | -0.744 | 0.154 (inactive) | -0.992 (inactive) | -1.31 (inactive) | -0.773 (inactive) | -1.09 | -0.307 | -2.02 | -0.768 | -0.722
CCN1C(C)=C(C(=O)OC)[C@@H](c2ccccc2)N2C(=O)[C@@]3(C(=O)OC)O[C@@]12[C@@H]1C(=O)N(C)C(=O)[C@@H]13 | 0.601 | -0.674 (inactive) | – | 0.922 (inactive) | -1.21 (inactive) | 0.233 | -0.157 | 0.587 | 0.368 | 0.971
Cc1ccc(S[C@]2(C(=O)NC(C)C)CC(=O)N(C3Cc4ccccc4C3)[C@@H]2c2ccc(CO)cc2)cc1 | -0.157 | -4.65 (inactive) | -0.132 (inactive) | -0.231 (inactive) | 0.978 (inactive) | -0.37 | -0.32 | 0.876 | 0.764 | 1.67
COC(=O)Cn1c(C(=O)N2CCCC2)cc2c1C[C@H]1CN(C(=O)c3ccccc3)[C@@](Cc3ccc(OC)cc3)(C(=O)OC)[C@@H]21 | 0.381 | -2.77 (inactive) | 0.74 (inactive) | 1.72 (inactive) | 1.59 (inactive) | 0.927 | 0.711 | -0.0629 | 0.306 | -0.812
